G9a block – qHTS Assay for Inhibitors of Histone Lysine Methyltransferase G9a | Histone-lysine N-methyltransferase EHMT2 (Homo sapiens), Q96KQ7 | G9a H3K9 monomethylation, AlphaScreen, 2 h | Potency, µM (highest dose often 102 µM), for inactives: at the highest dose activity, negative = inhibition, hits mostly inhibitors | 8.8% of 350,000 active; further: potency means the concentration at half of the fitted maximal effect; on the % scale 0 is the no-effect control and ±100 the full control effect; nearly all actives have a fitted effect of over 75% in size
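AlphaScreen detection with an anti-monomethyl H3K9 antibody quantified product after a 2 h room-temperature reaction containing 500 nM biotinylated H3K9 peptide, 20 µM SAM and 20 nM enzyme, which had been preincubated 15 min with compound.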
PLK1 PBD inh – qHTS for Inhibitors of PLK1-PDB (polo-like kinase 1 - polo-box domain): Primary Screen. Serine/threonine-protein kinase PLK1 (Homo sapiens), P53350. Potency, µM, for inactives: max response, negative = inhibition, hits mostly inhibitors. AID 720504, 2013. Plk1 PBD binding of FITC phosphopeptide, fluorescence polarization. 2.8% of 360,000 active; further: potency means the concentration at half of the fitted maximal effect; series mostly up to about 57 µM; on the % scale 0 is the no-effect control and ±100 the full control effect; nearly all actives have a fitted effect of over 65% in size
Target sequence (P53350 whole entry, looked up, the tested form may be a part): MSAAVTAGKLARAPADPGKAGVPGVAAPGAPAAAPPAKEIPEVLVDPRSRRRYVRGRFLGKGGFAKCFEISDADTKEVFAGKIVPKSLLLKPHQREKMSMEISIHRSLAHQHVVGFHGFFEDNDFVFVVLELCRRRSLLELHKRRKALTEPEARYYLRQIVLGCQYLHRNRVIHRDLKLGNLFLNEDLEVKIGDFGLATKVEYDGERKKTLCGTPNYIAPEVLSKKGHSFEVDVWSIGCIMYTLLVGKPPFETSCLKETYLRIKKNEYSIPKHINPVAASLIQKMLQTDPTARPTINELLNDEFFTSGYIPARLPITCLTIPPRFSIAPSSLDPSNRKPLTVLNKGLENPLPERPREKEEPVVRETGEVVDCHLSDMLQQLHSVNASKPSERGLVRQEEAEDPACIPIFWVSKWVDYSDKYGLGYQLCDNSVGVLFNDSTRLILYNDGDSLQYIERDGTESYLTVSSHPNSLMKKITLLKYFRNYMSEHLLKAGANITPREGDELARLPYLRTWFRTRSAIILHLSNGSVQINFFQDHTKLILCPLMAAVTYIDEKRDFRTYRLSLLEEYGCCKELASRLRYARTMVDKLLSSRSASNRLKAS
BAZ2B block – qHTS Assay for Inhibitors of BAZ2B. AlphaScreen BAZ2B-H3K14Ac peptide displacement. AID 504333, 2011. Bromodomain adjacent to zinc finger domain protein 2B (Homo sapiens), Q9UIF8. 4.4% of 360,000 active. Potency, µM (highest dose often 114 µM), without a hit: top-dose activity change, negative = inhibition, most hits filed as inhibitors; further: potency means the concentration at half of the fitted maximal effect; on the % scale 0 is the no-effect control and ±100 the full control effect; nearly all actives have a fitted effect of over 60% in size
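Protein-peptide AlphaScreen: BAZ2B 50 nM, b-H3K14Ac 50 nM, 1x PBS pH 7.4 + 0.01% Tween-20. Preincubation 30 min RT; cpd 30 min RT (top 110 uM); beads 20 min RT, light-protected.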
PI5P4Ka inh – qHTS for Inhibitors of phosphatidylinositol 5-phosphate 4-kinase (PI5P4K) | PI5P4Kalpha enzyme, ADP-Glo luminescence, 60 min; hits give low values | Phosphatidylinositol 5-phosphate 4-kinase type-2 alpha (Homo sapiens), P48426 | max response, % | 1.2% of 330,000 active; active means max response of -50% or lower; inconclusive means between -30% and -50%; inactive means -30% or higher; further: value at the top dose of about 77 µM; on the % scale 0 is the no-effect control and ±100 the full control effect
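PI5P4Kalpha ADP-Glo assay; 5 microM ATP final; 60 min RT reaction; HEPES pH 7.4/EGTA/CHAPS, 5% DMSO; controls lacking substrate or enzyme; luminescent end-point.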
JMJD2A Tudor inh – qHTS Assay for Inhibitors of JMJD2A-Tudor Domain; 4.4% of 390,000 active; AlphaScreen JMJD2A-Tudor / H3K4me3 peptide binding; Lysine-specific demethylase 4A (Homo sapiens), O75164; AID 504339, 2011; Potency, µM (doses to about 114 µM), for the others: at the top dose activity change, negative = inhibition, actives largely listed as inhibitors; further: potency means the concentration at half of the fitted maximal effect; on the % scale 0 is the no-effect control and ±100 the full control effect; nearly all actives have a fitted effect of over 50% in size
HP1b binding inh – HTS for Inhibitors of HP1-beta Chromodomain Interactions with Methylated Histone Tails; Chromobox protein homolog 1 (Homo sapiens), P83916; AlphaScreen HP1-beta / biotin-H3K9me3 peptide binding; Potency, µM (top dose mostly 114 µM), without a hit: at the highest dose activity change, negative = inhibition, most hits filed as inhibitors; 0.56% of 390,000 active; AID 540317, 2011; further: potency means the concentration at half of the fitted maximal effect; nearly all actives have a fitted effect of over 70% in size
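HP1-beta protein (50 nM final) preincubated 30 min at room temperature with biotinylated H3(1-18)K9me3 peptide (50 nM) in PBS pH 7.4, 0.01% Tween-20, then compound added for 30 min. AlphaScreen streptavidin donor/nickel chelate acceptor beads (10 ug/mL final), 30 min dark, luminescence read.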
* = called active by the depositor; u = inconclusive; x = not tested or not shown; [ ] = dose if it differs, or a comment. Most compounds without a hit are left out; they make up all but 12% or so of the library. Unless noted, the call rests on the fitted dose curve; in most records, active means well fitted curve in the direction sought with a large enough effect; inconclusive means small, poorly fitted or top-dose-only effect, or another doubt; inactive means no such curve, though single readings can be large; an effect the other way counts as inactive or inconclusive.

SMILES | G9a block | PLK1 PBD inh | BAZ2B block | PI5P4Ka inh | JMJD2A Tudor inh | HP1b binding inh
CCCOc1cccc(C(=O)NC(=S)Nc2ccc(N3CCN(C)CC3)cc2)c1 | -16%[59 µM] | -16% | -12% | 1 | u | u
Cc1ccc(S(=O)(=O)N/N=C/c2cccc(OC3CSC3)c2)cc1 | 8.9µM* | -3% | -5% | -3 | -23% | 15%
COc1ccc(Nc2ccc(N3C(=O)CCC3=O)cc2[N+](=O)[O-])cn1 | 9% | -6% | -9% | 0 | 6% | 32%
Cc1ccccc1CN(C)CC(=O)Nc1cccc(S(=O)(=O)N(C)c2ccccc2)c1 | 1% | 27µM* | -4% | 4 | 79µM* | 5%
C=CCc1c(C)nc(N2CCSCC2)[nH]c1=O | 6%[59 µM] | 27µM* | -2% | -10 | u | -2%
CS(=O)(=O)Nc1ccc(C2=NN(C(=O)c3ccco3)C(c3ccco3)C2)cc1 (stereo not drawn) | x | -11% | u | -25 | -24% | 8%
CN(C)c1ccc(/C=N/NC(=S)NCc2ccco2)cc1 | -15%[59 µM] | -11% | u | 0 | -24%[57.1 µM] | 7%
COc1ccc(OCC(=O)NC2CC(=O)N(c3ccc4c(c3)OCCO4)C2)cc1 (stereo not drawn) | 8%[59 µM] | x | 0% | x | -1% | 26%
O=C(O)CCn1c(SCc2cccc3ccccc23)nc2ccccc21 | 14µM* | -13% | -5% | -30 | -15% | 33%
Cc1ccccc1CNC(=O)C(=O)Nc1nccs1 | 13µM* | -4% | x | -7 | 0% | 27%
COc1ccccc1OCc1nnc(SCC(=O)N2CCCCC2)n1-c1ccccc1 | -20%[59 µM] | -3% | 2% | 4 | 2% | 40%
NC(=O)c1c(NC(=O)CN2CCOCC2)sc2c1CCC2 | 25µM* | -14% | x | 4 | -15% | 42%
O=C(NNC(=S)NC(=O)c1cccc([N+](=O)[O-])c1)c1ccc(Br)cc1 | 45µM* | u | -2% | -27 | -21% | -1%
CC(C)(C)c1ccc(-c2nc(SCC(=O)Nc3ccc(Cl)cc3)[nH]c(=O)c2C#N)cc1 | -16%[59 µM] | x | 79µM* | x | -32% | 24%
Cc1cc(C)n(-c2nnc(C)c(=O)[nH]2)n1 | 2µM* | 2% | 7.1µM* | x | 1µM* | 20%
C=CCc1cc(Cl)ccc1OCCCNC(C)CC (stereo not drawn) | 10µM* | -4% | -31% | 1 | 22µM* | u
Cc1ccc(S(=O)(=O)CC(=O)Nc2sc3c(c2C#N)CCCC3)cc1 | -2%[59 µM] | x | -1% | x | -16% | 18%
CCCCn1c(N)c(N(CCC(C)C)C(=O)c2cc(Cl)nc3ccccc23)c(=O)[nH]c1=O | 27%[59 µM] | -2% | 19% | 1 | -24% | 6%
Oc1ccc(/C=N/N=C/c2ccc(O)c(O)c2)cc1O | 35µM* | -16% | 10µM* | -8 | 7.9µM* | -27%
O=C(O)c1cc(S(=O)(=O)Nc2ccc3oc(=O)sc3c2)ccc1O | u | 6.7µM* | u | -60* | u | 24%
CC(C(=O)NCc1ccccc1F)n1ccc2cc(S(=O)(=O)N3CCCC3)ccc21 (stereo not drawn) | -8%[59 µM] | x | -20% | x | -4% | 27%
COc1cccc(CNC(=O)c2ccc3oc(=O)n(Cc4ccccc4)c3c2)c1 | u | x | -1% | x | -3% | 36%
Cc1cc(C)cc(NC(=O)CCCN2C(=O)C(c3ccccc3)Oc3cccnc32)c1 (stereo not drawn) | 11%[59 µM] | 24µM* | -14% | -13 | u | 20%
COc1ccc(C(=O)NCC(c2ccc(N(C)C)cc2)N2CCCC2)c(OC)c1 (stereo not drawn) | u | x | u | x | u | -24%
CCOc1ccc(NC(=O)c2c(NCc3ccc(C)o3)sc3c2CCCCC3)cc1 | 5.6µM* | x | -22% | x | u | 8%
SMILES | G9a block | PLK1 PBD inh | BAZ2B block | PI5P4Ka inh | JMJD2A Tudor inh | HP1b binding inh
COc1cc(NC(=O)C/C(C)=N/NC(=O)C(=O)NCCO)c(OC)cc1Cl | 4% | 27µM* | -4% | 9 | u | 2%
CCOC(=O)COc1ccccc1/C=C\[N+](=O)[O-] | 3.5µM* | 7.5µM* | -30% | -8 | -15% | 25%
CCc1c(C)sc2c1CCN(Cc1cccc(F)c1)C2c1ccccc1 (stereo not drawn) | -50%[59 µM] | x | u | x | u | -2%
Cc1nnc(NS(=O)(=O)c2ccc(N=Nc3ccc(N)nc3N)cc2)s1 | x | -10% | x | u | 50µM* | u
O=C(NCCCN1CCOCC1)c1ccc2c(=O)n(-c3ccc(F)c(Cl)c3)c(=S)[nH]c2c1 | 40µM* | -15% | -9% | -5 | -20% | 3%
COc1ccc(C(=O)Nc2ccc(S(=O)(=O)N3CCCCC3)cc2)cc1OC | -11%[59 µM] | u | -10% | -4 | 79µM* | u
CS(=O)(=O)Nc1ccc(OCc2ccccc2)cc1 | 2% | -8% | -3% | x | -17% | 22%
Cc1c(C(=O)N(Cc2ccc(N(C)C)cc2)CC2CCCO2)oc2ccc(Cl)cc12 (stereo not drawn) | 11µM* | x | 10µM* | x | 13µM* | u
Cc1noc(C)c1CSCC(=O)Nc1ccccc1N1CCCCC1 | u | x | -2% | x | x | x
Cc1cccc(NC(=O)CNC(=O)c2cc(C3CC3)nn2-c2ccccc2)c1C | 50µM* | 0% | -11% | 10 | -19% | 20%
CCCCCCCCOc1ccccc1C(=O)Nc1ccc(C(=O)OCC[N+](C)(CC)CC)cc1 | -6%[12.7 µM] | x | x | x | x | x
CCc1cc(C(=O)Nc2cc(S(=O)(=O)N(CC)CC)ccc2N2CCN(C)CC2)sc1C | 35µM* | 0% | -10% | -7 | -20% | 49%
CSc1ccccc1NC(=O)CCc1ccccc1 | -2% | 3% | 1% | -5 | 18% | 37%
CCN(CC)CC(O)Cn1c(C)c(-c2ccccc2)c2cc([N+](=O)[O-])ccc21 (stereo not drawn) | 45µM* | -7% | u | 0 | u | -12%
Oc1c(C(c2ccccc2Cl)N2CCCC2)sc2nc(-c3ccco3)nn12 (stereo not drawn) | -22%[59 µM] | x | u | x | -23% | 9%
CC1CCN(CCCCOc2cccc(C(C)C)c2)CC1 | 40µM* | -4% | u | -4 | 56µM* | -29%
C#CCN(C[C@@H]1[C@@H](OC(=O)NC2CC2)[C@@H](OC(=O)NC2CC2)CN(C(=O)OC(C)C)N1C(=O)OC(C)C)S(=O)(=O)c1ccc(C)cc1 | x | 21µM* | x | 0 | x | x
COc1cc(C(=O)OCC(=O)c2cc(C)n(CC3CCCO3)c2C)cc(OC)c1C (stereo not drawn) | u | -4% | 50µM* | 7 | 45µM* | -13%
CC(=NNc1ccc2ccccc2n1)c1ccccc1O | x | 5% | x | 11 | -22% | 26%
COC(=O)[C@]1(C)N[C@H](CN(C)C(=O)Nc2ccc(Cl)cc2)[C@@H]2C(=O)N(C)C(=O)[C@@H]21 | x | 3% | x | 2 | -7% | 41%
